# Measurements from PubChem BioAssay.
# Active and inactive are the calls of the source.
# Legend:
# Albumin (Bos taurus) = Albumin (Bos taurus) (UniProt P02769); experiment: bovine serum albumin binders on microarray, profiling panel, artefact control for SMM control protein annotation, biochemical, small-molecule microarray, Alexa647 label, 635/667 nm fluorescence (AID 1118); details: BSA-A647 binding, fluorescence 635 nm, higher = more signal;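 further: score merges 667 nm emission intensity and signal-to-noise per printed compound spot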
# Chain of Albumin (Bos taurus) (P02769 whole entry, looked up): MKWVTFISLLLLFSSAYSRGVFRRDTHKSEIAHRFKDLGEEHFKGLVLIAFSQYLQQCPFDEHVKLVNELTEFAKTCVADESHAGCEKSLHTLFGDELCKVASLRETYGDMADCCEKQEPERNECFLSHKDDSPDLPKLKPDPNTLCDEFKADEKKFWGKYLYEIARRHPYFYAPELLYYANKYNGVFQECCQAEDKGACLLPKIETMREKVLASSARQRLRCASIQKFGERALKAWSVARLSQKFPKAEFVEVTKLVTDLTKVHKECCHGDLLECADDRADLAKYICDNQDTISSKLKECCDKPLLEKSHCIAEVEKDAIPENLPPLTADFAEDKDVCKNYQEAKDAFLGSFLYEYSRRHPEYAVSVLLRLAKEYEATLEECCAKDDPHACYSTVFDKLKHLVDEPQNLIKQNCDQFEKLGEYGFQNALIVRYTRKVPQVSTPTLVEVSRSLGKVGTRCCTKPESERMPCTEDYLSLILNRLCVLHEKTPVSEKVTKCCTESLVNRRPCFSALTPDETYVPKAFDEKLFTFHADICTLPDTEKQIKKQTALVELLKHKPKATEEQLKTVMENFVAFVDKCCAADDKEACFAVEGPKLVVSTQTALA
# [1] = small-molecule microarray binders of probe aXIP, primary screen, biochemical, NeuroSMM set, 635/667 nm fluorescence (AID 1119); details: higher = more signal, called active from +8 up or from −8 down;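 further: probe is the protein aXip251-270 applied at 1 µg/mL to compound-printed slides; binding of probe to printed compounds measured as 667 nm fluorescence plus signal to noise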
# [2] = small-molecule binders of probe aNOTCH3, primary screen, biochemical, small-molecule microarray, 635/667 nm fluorescence (AID 1120); details: higher = more signal;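 further: probe is a biotin-tagged antibody raised against NOTCH3 rather than NOTCH3 protein; score merges spot fluorescence near 667 nm with spot signal to noise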
# [3] = small-molecule binders of probe aNOTCH2, primary screen, biochemical, small-molecule microarray, 635/667 nm fluorescence (AID 1121); details: higher = more signal;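 further: score merges feature fluorescence read at 667 nm with its signal to noise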
# [4] = biological target: Carbonic anhydrase 2 (Homo sapiens) (UniProt P00918); experiment: CAII small-molecule binders, profiling panel, biochemical, small-molecule microarray, Alexa647-labelled CAII (AID 1122); details: CAII-A647 binding fluorescence, higher = more signal
# [5] = COS7 lysate on small-molecule microarray, probe aHis, 635 nm (AID 1123); details: COS7 cell lysate, fluorescence, higher = more signal;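 further: z-score combines 667nm fluorescence intensity with signal-to-noise per printed compound spot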
# [6] = compound binding in COS7 lysate, probe aLAP1, primary screen, cell lysate, small-molecule microarray (AID 1124); details: probe aLAP1, fluorescence, higher = more signal;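 further: lysate comes from COS7 cells expressing LAP1 and is applied at 0.3 µg/mL; score merges spot fluorescence near 667 nm with signal-to-noise over triplicate slides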
# Sam68 (KHDRBS1) = experiment: Sam68 small-molecule binders, primary screen, biochemical, small-molecule microarray, 635 nm fluorescence (AID 1125); details: small-molecule microarray binding, higher = more signal;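 further: score merges 667 nm channel intensity with signal to noise over triplicate slides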
# [7] = tested on: Chordin-like protein 2 (CHRDL2); experiment: CHRDL2 small-molecule binders, primary screen, biochemical, small-molecule microarray, 635 nm fluorescence (AID 1126); details: small-molecule microarray binding, fluorescence 635 nm; higher = more signal;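 further: printed compound slides probed with Chrdl2 protein at 4 µg/mL for 1 h at 4 C; score merges 667 nm emission intensity with signal to noise over three replicate slides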
# [8] = biological target: Concanavalin-A (Canavalia ensiformis) (UniProt P02866); experiment: ConA small-molecule binders, primary screen, artefact control for SMM control protein annotation, biochemical, small-molecule microarray, Alexa647 label, 635 nm (AID 1127); details: ConA-A647 binding fluorescence, higher = more signal;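 further: z combines 667 nm emission intensity with signal-to-noise across three replicate slides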
# Chain of Concanavalin-A (Canavalia ensiformis) (P02866 whole entry, looked up): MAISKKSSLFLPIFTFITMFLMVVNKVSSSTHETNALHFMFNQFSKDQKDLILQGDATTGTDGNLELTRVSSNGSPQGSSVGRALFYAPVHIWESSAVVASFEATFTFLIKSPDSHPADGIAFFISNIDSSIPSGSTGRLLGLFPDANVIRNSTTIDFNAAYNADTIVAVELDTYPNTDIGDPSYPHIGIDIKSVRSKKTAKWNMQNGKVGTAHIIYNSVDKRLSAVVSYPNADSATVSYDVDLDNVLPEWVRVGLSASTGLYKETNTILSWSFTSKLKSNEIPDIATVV
Structure (SMILES),composite z-score (Albumin (Bos taurus)),composite Z-score [1],composite z-score [2],composite z-score [3],composite z-score [4],composite z-score [5],composite z-score [6],composite z-score (Sam68 (KHDRBS1)),composite z-score [7],composite z-score [8]
CCCCC(=C=CC[C@@H](O)c1ccc(OCCO)cc1)CCO,0.543,0.742 (inactive),-0.0947,-0.12,0.755,1.46,0.145,0.118,-0.346,-0.321
O=C1O[C@H](c2ccccc2)[C@H](c2ccccc2)N2[C@H]1[C@@H](C(=O)N1CCCCCCC1)[C@]1(C(=O)Nc3ccc(C#CCCO)cc31)[C@H]2c1ccc(O)cc1,0.777,9.39 (active),2.27,1.18,0.91,4.64,1.53,1.35,1.68,1.17
C[N+](C)(C)CCCC[C@@H]1NC(=O)[C@H]2C[C@@H](C(=O)NCCCCCN)[C@@H](c3ccc(O)cc3)N2C1=O,0.567,-0.116 (inactive),-0.0586,-0.053,0.67,1.14,0.736,1.3,0.444,1.18
CCCCCCc1nc(Cc2cc(OC)c(OC)c(OC)c2)c(C)c2c1[Si](C(C)C)(C(C)C)OC2,-0.287,0.108 (inactive),-0.13,-0.178,-0.0168,0.0854,-0.251,0.294,0.19,0.0356
C[C@]12C(=O)N(CCO)[C@@H]3C(=O)N(c4ccc(Cl)cc4)CC=CC31O[C@@H]1/C=C\CCCOC(=O)C12 (stereo not given in full),0.575,0.0414 (inactive),-0.183,-0.0798,0.883,-0.485,-0.0785,-0.0284,-1.62,-0.263
CCOC(=O)C1=CC[C@@H](c2ccccc2)N(S(=O)(=O)c2ccc(C)cc2)[C@@H]1C#N,0.118,0.4 (inactive),0.0112,-0.026,0.518,1.87,-0.0567,1.23,-0.315,0.855
C=C(CC1([C@@H](NP(=O)(c2ccccc2)c2ccccc2)[C@H]2C[C@@H]2CCCC)CC1)c1cccc(OC)c1,0.615,0.107 (inactive),0.222,0.119,0.334,1.86,-0.151,-0.176,-1.06,0.506
C[C@]1(C(=O)NCC(F)(F)F)c2ccccc2C(=O)N(Cc2cc(C(F)(F)F)cc(C(F)(F)F)c2)[C@H]1c1ccc(CO)cc1,0.154,0.196 (inactive),-0.154,-0.0226,0.306,1.11,0.108,0.1,-0.404,-0.522
COc1ccc([Si](C)(C)[C@H]2[C@H](CC(=O)N(CCO)Cc3ccccc3)O[C@@]3(C(=O)N(Cc4ccc(N5C(=O)c6cccc7cccc5c67)cc4)c4ccccc43)[C@@H]2C)cc1,0.0079,0.0959 (inactive),0.376,-0.0928,0.593,1.52,0.801,0.747,0.71,1.16
COC(=O)Cn1c(C(=O)N(C)C)cc2c1C[C@H]1CN(C(=O)c3ccccc3)[C@@](Cc3ccccc3)(C(=O)OC)[C@@H]21,0.759,-0.265 (inactive),0.194,0.417,0.792,1.55,0.817,-0.627,-0.537,0.169
COc1cccc(C)c1NC(=O)O[C@H]1[C@H](OC(=O)Nc2ccccc2-c2ccccc2)[C@@H](OC(=O)Nc2ccccc2-c2ccccc2)[C@@H](OC)O[C@@H]1CO,0.848,0.694 (inactive),0.668,0.0151,0.712,1.44,0.762,1.3,0.0298,1.02
C=CCNC(=O)[C@@H]1[C@H]2C(=O)O[C@H](c3ccccc3)[C@H](c3ccccc3)N2[C@H](c2ccc(O)cc2)[C@@]12C(=O)Nc1ccc(C#CC3=CCCCC3)cc12,0.543,0.986 (inactive),1.22,-0.0857,0.676,1.69,1.24,1.32,0.334,1.04
COc1ccc([Si](C)(C)[C@H]2[C@H](CC(=O)N(CCO)Cc3ccccc3)O[C@@]3(C(=O)N(c4ccccc4)c4ccccc43)[C@@H]2C)cc1,0.504,0.308 (inactive),0.123,-0.117,0.34,0.66,0.264,1.2,1.19,1.06
O=C1c2ccccc2[C@@]2(Cc3ccccc3N(CC(F)(F)F)C2=O)[C@H](c2ccc(CO)cc2)N1Cc1ccccc1,-0.507,-0.207 (inactive),0.0698,-0.219,-0.13,-0.211,0.0163,0.166,0.62,0.0118
Cc1ccc(S(=O)(=O)N2[C@@H](c3ccccc3)C(C(=O)O)=CC[C@H]2c2ccc(F)cc2)cc1,0.458,0.615 (inactive),-0.0044,-0.116,0.893,3.31,1.72,1.18,-1.09,-0.177
C=C(/C=C\CNS(=O)(=O)c1ccc(C)cc1)[C@H](O)[C@H]1CCCN1S(=O)(=O)c1ccccc1[N+](=O)[O-],0.678,-0.429 (inactive),0.0026,-0.147,0.319,0.119,-0.538,0.127,0.411,0.152
CC(C)N1CC=CC23O[C@@H]4/C=C\CCCOC(=O)C4[C@H]2C(=O)N(C(C)CO)[C@@H]3C1=O (stereo not given in full),-0.446,0.0835 (inactive),-0.24,-0.177,0.913,0.17,-0.443,-0.222,-0.956,-0.313
[N-]=[N+]=Nc1ccccc1C[C@]1(C(N)=O)COC(c2ccc(OCCCO)cc2)=N1,0.66,0.745 (inactive),0.148,0.105,0.77,2.98,1.46,0.0271,-0.324,-0.401
[N-]=[N+]=NCc1ccccc1C[C@@]1(C(=O)NCCN2CCOCC2)N=C(c2ccc(OCCCO)cc2)O[C@@H]1c1ccccc1,0.818,1.03 (inactive),0.307,-0.106,0.655,2.77,0.136,1.19,-0.879,0.944
C[C@]1(C(=O)O)c2ccccc2C(=O)N(Cc2cc(C(F)(F)F)cc(C(F)(F)F)c2)[C@H]1c1ccc(CO)cc1,0.514,0.365 (inactive),0.0426,-0.106,0.728,0.516,-0.178,0.666,-0.833,0.928
C=CCOC(=O)[C@H]1[C@@H]2C(=O)O[C@@H](c3ccccc3)[C@@H](c3ccccc3)N2[C@@H](c2ccc(OCCOC(=O)[C@H]3C[C@H]4C(=O)NCC(=O)N4[C@H]3c3ccc(O)cc3)cc2)[C@]12C(=O)Nc1ccccc12,-0.501,1.19 (inactive),0.948,-0.0631,0.6,1.67,0.96,1.29,0.815,1.18
COc1cc(CO)cc(I)c1O[C@H]1C=C(C(=O)NCCO)C[C@@H](N(CCN2CCOCC2)C(=O)C2CCCO2)[C@@H]1O (stereo not given in full),-0.184,0.204 (inactive),0.0261,-0.0684,-0.107,-0.61,-0.0581,-0.0878,0.365,-0.0855
CC(C)(C)OC(=O)CC[C@]1(C(N)=O)N=C(c2ccc(OCCCO)cc2)O[C@H]1c1ccccc1N=[N+]=[N-],0.426,0.59 (inactive),0.156,-0.084,0.791,1.61,0.242,0.522,-0.416,0.741
C=C[C@H](C)[C@@H](OC(=O)Nc1ccc(SC)cc1)c1ccc(OCCO)cc1,0.312,0.794 (inactive),0.137,-0.0008,0.397,1.59,0.471,0.157,0.28,0.272
